These results are taken from PubChem BioAssay.

Activity calls are given as the source filed them. Unless noted, no rule for the calls is given here.

The nature of assay [1]: compounds binding Alexa647 anti-His antibody – biochemical, small-molecule microarray, 635 nm fluorescence, artefact control for SMM control protein annotation, primary screen (AID 1128).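 Also: score merges feature fluorescence with signal-to-noise for each printed compound spot.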 Particulars: higher = more signal.
In assay [2] the test system is Human papillomavirus type 1a E7 protein (residues 1-88). As to the kind of experiment: HPV1a E7 small-molecule binders, primary screen, biochemical, small-molecule microarray, residues 1-88, 635 nm (AID 1129). Particulars: small-molecule microarray binding, fluorescence 635 nm; higher = more signal.
Assay [3] addresses Focal adhesion kinase 1 (Homo sapiens) (UniProt Q05397). Put plainly: PTK2 protein binding on printed compound slides – biochemical, small-molecule microarray, 635/667 nm fluorescence, BSA, DTT, primary screen (AID 1130).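 Also: composite of spot emission at 667 nm and signal to noise over triplicate slides.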 Particulars: 635 nm fluorescence, higher = more signal.
For assay [4], the system named is Fibrinogen (Alexa647-labelled). Put plainly: Alexa647-fibrinogen binding to printed small molecules – biochemical, small-molecule microarray, 635/667 nm fluorescence, artefact control for SMM control-protein annotation, profiling panel (AID 1131).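 Also: z-score merges 667 nm fluorescence with per-spot signal-to-noise over triplicate slides.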 Conditions: fibrinogen-A647 binding fluorescence, higher = more signal.
The target in assay [5] is Follistatin (Homo sapiens) (UniProt P19883). As to the kind of experiment: FST protein binding to printed compounds – biochemical, small-molecule microarray, 635/667 nm fluorescence, primary screen (AID 1132). Particulars: 635 nm fluorescence, higher = more signal.
Assay [6] deals with Fibroblast growth factor 2 (Homo sapiens) (UniProt P09038). Put plainly: basic fibroblast growth factor binding to printed compounds – biochemical, small-molecule microarray, 635/667 nm fluorescence, primary screen (AID 1133). Conditions: FGF2, fluorescence 635/667, higher = more signal.
The nature of assay [7]: JC-1 mitochondrial potential readout, lung cancer cells – cell-based, A549, JC-1 fluorescence, basal, 24 h, 100 nL, profiling panel (AID 1138).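 Also: A549 lung adenocarcinoma cells under basal conditions with no added stimulus; test concentration not given here.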 Conditions: higher = more signal.
The next assay concerns Lefty1. As to the kind of experiment: Lefty1 protein binding to printed compounds – biochemical, small-molecule microarray, 635/667 nm fluorescence, primary screen (AID 1139). Conditions: fluorescence 635/667, higher = more signal.
Assay [8] deals with wheat germ agglutinin (Triticum aestivum), Alexa647-labelled. As to the kind of experiment: Alexa647-WGA lectin binding to printed small molecules – biochemical, small-molecule microarray, 635/667 nm fluorescence, artefact control for SMM control-protein annotation, profiling panel (AID 1140).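 Also: score merges 667 nm feature emission with signal to noise over triplicate slides.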 Conditions: WGA-A647 binding, 635 nm fluorescence, higher = more signal.
Assay [9] deals with Luciferin 4-monooxygenase (Photinus pyralis) (UniProt P08659). As to the kind of experiment: inhibition of purified Photinus pyralis luciferase – biochemical, luminescence, purified enzyme, 2006 set, primary screen (AID 1141).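 Also: cell-free assay with purified firefly luciferase at 100 ng per well in PBS; test concentration not given here.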 Particulars: purified firefly luciferase, SteadyGlo luminescence, 30 min; higher = more signal, called active from +8 up or from −8 down.
Assay [10] relates to Wnt5a (protein binding on small-molecule microarray). As to the kind of experiment: small molecules binding Wnt5a protein – biophysical, small-molecule microarray, 635/667 nm fluorescence, primary screen (AID 1142).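 Also: fluorescence read at 667 nm with signal to noise per printed feature.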 Particulars: 635 nm fluorescence, higher = more signal.
Assay [11] is described as follows: ATP-based viability of Huh7 replicon cells – cell-based, CellTiter-Glo luminescence, basal, 48 h, cytotoxicity control for HCV replication inhibitor project, primary screen (AID 1143).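 Also: Huh7 hepatoma cells carrying a hepatitis C replication reporter with no stimulus; test concentration not given here.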 Conditions: higher = more signal, called active from +8 up or from −8 down.
Assay [12] is described as follows: Pseudomonas biofilm growth suppression – PAO1 strain, BacTiter-Glo luminescence, LB-PBS, primary screen (AID 1144). Conditions: P. aeruginosa PAO1 biofilm, 12 h, higher = more signal.
Assay [13] is described as follows: basal CRE-LacZ reporter activity in PC12 – cell-based, unstimulated, primary screen (AID 1145). Particulars: no forskolin, luminescence, 4.5 h, higher = more signal, called active from +8 up or from −8 down.
Assay [14] in a line: forskolin-driven CRE-LacZ activity in PC12 – cell-based, CRE-LacZ reporter, forskolin-stimulated, primary screen (AID 1146).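 Also: PC12 cells with 6xCRE LacZ reporter stimulated by forskolin 10 µM; beta-galactosidase reporter signal reflecting CREB driven transcription.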 Particulars: luminescence, 4.5 h, higher = more signal, called active from +8 up or from −8 down.
Assay [15] deals with Streptavidin (Streptomyces avidinii) (UniProt P22629). As to the kind of experiment: compounds binding control protein streptavidin – biophysical, small-molecule microarray, 635/667 nm fluorescence, artefact control for SMM compound annotation, primary screen (AID 1147).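 Also: signal reflects streptavidin binding to arrayed compounds as a control protein.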 Particulars: higher = more signal.
A short description of assay [16]: probe aInhba binding on compound microarray – biochemical, small-molecule microarray, 635/667 nm fluorescence, primary screen (AID 1148).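 Also: score merges 667nm spot fluorescence with signal-to-noise for antibody binding to printed compounds.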 Conditions: higher = more signal.
In assay [17] the target is Torsin-1A (Homo sapiens) (UniProt O14656). As to the kind of experiment: TOR1A wild-type binding on microarray – cell lysate, small-molecule microarray, lysate, 635/667 nm, primary screen (AID 1149). Particulars: COS7 hTOR1A-WT lysate, 635 nm fluorescence, higher = more signal.
The target is the same in assay [18]. Put plainly: torsin A mutant lysate binding on microarrays – cell lysate, small-molecule microarray, COS7 lysate, 635/667 nm fluorescence, primary screen (AID 1150).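 Also: score pools 667 nm emission and signal to noise measuring lysate protein binding.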 Conditions: COS7 hTOR1A mutant lysate, 635 nm fluorescence, higher = more signal.
Assay [19] concerns Sonic hedgehog protein (Shh). As to the kind of experiment: Sonic hedgehog microarray binding compounds – biochemical, small-molecule microarray, 635/667 nm fluorescence, primary screen (AID 1151).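 Also: Shh protein binding to compounds spotted on small-molecule microarray slides; score combines spot fluorescence intensity with signal-to-noise across triplicate slides.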 Particulars: 635 nm fluorescence, higher = more signal.

Chain of Fibroblast growth factor 2 (Homo sapiens) (P09038 whole entry, looked up): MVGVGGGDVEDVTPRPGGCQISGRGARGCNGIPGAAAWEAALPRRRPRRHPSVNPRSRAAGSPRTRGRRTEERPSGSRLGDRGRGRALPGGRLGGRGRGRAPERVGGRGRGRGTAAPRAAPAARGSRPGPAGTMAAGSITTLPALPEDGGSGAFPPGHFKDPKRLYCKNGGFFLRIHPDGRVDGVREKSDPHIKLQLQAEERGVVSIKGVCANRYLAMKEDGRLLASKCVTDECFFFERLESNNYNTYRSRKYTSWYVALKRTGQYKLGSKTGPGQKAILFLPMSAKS
Chain of Follistatin (Homo sapiens) (P19883 whole entry, looked up): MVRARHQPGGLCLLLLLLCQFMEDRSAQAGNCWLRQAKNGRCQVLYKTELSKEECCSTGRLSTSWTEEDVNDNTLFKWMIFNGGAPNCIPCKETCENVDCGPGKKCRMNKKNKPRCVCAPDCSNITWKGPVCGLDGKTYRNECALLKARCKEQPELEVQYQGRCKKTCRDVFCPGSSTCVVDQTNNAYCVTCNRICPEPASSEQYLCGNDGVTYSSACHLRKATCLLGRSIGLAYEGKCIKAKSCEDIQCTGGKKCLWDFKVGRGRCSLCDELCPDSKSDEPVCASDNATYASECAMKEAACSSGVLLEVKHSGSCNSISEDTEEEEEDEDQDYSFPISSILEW
Chain of Focal adhesion kinase 1 (Homo sapiens) (Q05397 whole entry, looked up): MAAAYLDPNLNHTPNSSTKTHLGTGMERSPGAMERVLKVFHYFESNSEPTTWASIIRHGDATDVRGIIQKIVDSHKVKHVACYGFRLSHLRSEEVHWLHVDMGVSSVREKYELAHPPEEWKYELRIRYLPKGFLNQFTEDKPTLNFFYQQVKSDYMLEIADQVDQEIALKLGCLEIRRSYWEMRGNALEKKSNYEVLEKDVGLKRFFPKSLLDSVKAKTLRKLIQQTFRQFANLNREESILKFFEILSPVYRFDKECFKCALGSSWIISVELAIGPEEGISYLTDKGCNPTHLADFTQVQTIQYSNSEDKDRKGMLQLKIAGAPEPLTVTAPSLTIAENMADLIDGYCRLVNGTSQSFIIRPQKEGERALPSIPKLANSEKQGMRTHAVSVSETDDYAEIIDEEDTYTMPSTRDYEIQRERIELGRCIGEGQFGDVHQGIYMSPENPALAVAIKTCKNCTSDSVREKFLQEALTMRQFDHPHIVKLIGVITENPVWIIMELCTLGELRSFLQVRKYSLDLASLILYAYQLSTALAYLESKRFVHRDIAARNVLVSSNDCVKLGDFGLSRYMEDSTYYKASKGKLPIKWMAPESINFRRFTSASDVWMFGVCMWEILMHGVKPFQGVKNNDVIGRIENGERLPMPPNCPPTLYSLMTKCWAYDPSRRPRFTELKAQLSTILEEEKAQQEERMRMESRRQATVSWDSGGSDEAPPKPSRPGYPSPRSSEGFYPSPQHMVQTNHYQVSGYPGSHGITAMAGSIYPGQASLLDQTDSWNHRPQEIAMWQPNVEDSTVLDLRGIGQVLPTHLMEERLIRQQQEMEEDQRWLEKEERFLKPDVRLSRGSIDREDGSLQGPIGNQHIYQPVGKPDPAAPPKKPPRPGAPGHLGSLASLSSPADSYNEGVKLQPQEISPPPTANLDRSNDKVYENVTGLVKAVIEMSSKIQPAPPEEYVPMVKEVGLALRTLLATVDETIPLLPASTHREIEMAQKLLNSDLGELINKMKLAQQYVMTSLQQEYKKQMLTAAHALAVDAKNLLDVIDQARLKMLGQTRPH
Chain of Luciferin 4-monooxygenase (Photinus pyralis) (P08659 whole entry, looked up): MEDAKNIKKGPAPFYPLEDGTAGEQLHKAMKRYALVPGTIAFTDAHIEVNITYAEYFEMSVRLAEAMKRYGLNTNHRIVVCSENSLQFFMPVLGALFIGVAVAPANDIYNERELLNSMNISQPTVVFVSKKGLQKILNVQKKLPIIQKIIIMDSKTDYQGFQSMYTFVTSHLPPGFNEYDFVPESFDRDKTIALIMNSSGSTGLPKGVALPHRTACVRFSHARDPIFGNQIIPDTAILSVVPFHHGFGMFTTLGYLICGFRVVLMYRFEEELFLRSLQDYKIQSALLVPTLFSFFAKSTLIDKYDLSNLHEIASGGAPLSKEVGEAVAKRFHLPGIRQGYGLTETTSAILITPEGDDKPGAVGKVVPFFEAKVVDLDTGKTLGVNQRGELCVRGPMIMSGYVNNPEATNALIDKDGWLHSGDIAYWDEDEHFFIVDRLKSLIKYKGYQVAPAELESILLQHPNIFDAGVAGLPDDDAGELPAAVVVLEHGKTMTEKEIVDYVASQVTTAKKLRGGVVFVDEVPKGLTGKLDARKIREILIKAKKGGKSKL
Chain of Streptavidin (Streptomyces avidinii) (P22629 whole entry, looked up): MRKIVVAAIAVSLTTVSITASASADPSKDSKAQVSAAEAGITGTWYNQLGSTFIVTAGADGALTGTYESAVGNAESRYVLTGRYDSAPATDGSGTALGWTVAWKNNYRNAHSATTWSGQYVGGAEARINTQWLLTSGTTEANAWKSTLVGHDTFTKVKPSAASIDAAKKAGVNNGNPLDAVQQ
Chain of Torsin-1A (Homo sapiens) (O14656 whole entry, looked up): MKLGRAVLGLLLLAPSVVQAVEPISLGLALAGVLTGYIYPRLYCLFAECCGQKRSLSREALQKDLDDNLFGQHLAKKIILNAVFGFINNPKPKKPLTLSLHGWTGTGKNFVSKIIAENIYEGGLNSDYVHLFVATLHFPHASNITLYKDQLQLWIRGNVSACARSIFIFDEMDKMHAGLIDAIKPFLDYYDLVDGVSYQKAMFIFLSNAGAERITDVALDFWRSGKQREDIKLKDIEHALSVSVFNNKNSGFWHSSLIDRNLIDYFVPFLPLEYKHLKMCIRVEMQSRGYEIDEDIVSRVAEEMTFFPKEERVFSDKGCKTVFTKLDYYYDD

For the compound `O=C1O[C@@H](c2ccccc2)[C@@H](c2ccccc2)N2[C@@H](c3ccc(OCCO)cc3)[C@]3(C(=O)Nc4ccc(C#CC5=CCCCC5)cc43)[C@@H](C(=O)Nc3nc4ccccc4s3)[C@H]12`, the composite z-score in assay [1] was 0.22; in [2], 0.525; in assay [3], -0.0302; in [4], 0.99; in assay [5], 0.593; in assay [6] it was 1.25. Further, the composite z-score with Lefty1 is 0.547; in assay [8], 0.453; in [10] it was 0.256; in assay [15], 0.549; in assay [16] it was -0.145; with Torsin-1A (Homo sapiens) [17] it was -0.0561. The results for the composite z-score (with Torsin-1A (Homo sapiens) [18]; in assay [19]) were 0.0025 and 1.43, respectively. Besides, the z-score in assay [7] is -2.31; in [9] it was -2.64 (inactive); in [11] it was -1.89 (inactive); in assay [12] it was -1.2 (inactive); in [13], -0.698 (inactive); in [14] it was -0.797 (inactive).

In the case of `COC(=O)C[C@H]1O[C@]2(C(=O)N(C)c3ccccc32)[C@@H](C)[C@@H]1[Si](C)(C)c1ccccc1`, the composite z-score in [1] turned out to be 0.83; in [2], 0.941; in [3] it was 0.764; in assay [4] it was 0.794; in assay [5], 1.05; in assay [6], 0.856. For the same compound, the composite z-score in the assay on Lefty1 is 0.966; in assay [8], 0.219; in assay [10], 0.148; in assay [15], 1.02; in assay [16] it was -0.204; with Torsin-1A (Homo sapiens) [17] it was 0.262. For the same compound, the composite z-score was 0.395 with Torsin-1A (Homo sapiens) [18] and 1.65 in assay [19]. For the same compound, the z-score in assay [7] was 0.186; in [9], 1.24 (inactive); in assay [11], -4.59 (inactive); in [12] it was 0.115 (inactive); in assay [13] it was -0.141 (inactive); in assay [14] it was -0.477 (inactive).

Consider `COc1ccc([Si](C)(C)[C@H]2[C@H](CC(=O)N3CCC[C@H]3CO)O[C@@]3(C(=O)N(C)c4c(Br)cc(C)cc43)[C@@H]2C)cc1`, for which the composite z-score came out at 1.15 in assay [1]; 1.22 in [2]; 1.44 in assay [3]; 0.74 in assay [4]; 1.59 in assay [5]; 1.86 in assay [6]. In addition, the composite z-score with Lefty1 amounted to 1.43; in [8], 1.59; in assay [10] it was 1.55; in [15], 3.28; in [16], 0.462; in the assay with Torsin-1A (Homo sapiens) [17], 2.05. Also, the composite z-score with Torsin-1A (Homo sapiens) [18] amounted to 1.5; in assay [19] it was 1.6. For the same compound, the z-score is -0.0282 in assay [7]; 0.395 (inactive) in [9]; -1.11 (inactive) in assay [11]; -0.518 (inactive) in [12]; 0.758 (inactive) in assay [13]; 1.09 (inactive) in [14].

Take `CCN1C(=O)C2CC(=O)C3C(CN(S(=O)(=O)c4ccc(C)cc4)C3c3ccc(C)cc3)C2C1=O` (stereo not given): the composite z-score was 1.98 in [1]; 1.18 in assay [2]; 1.09 in assay [3]; -0.38 in assay [4]; -0.238 in [5]; -0.315 in [6]. Further, the composite z-score in the assay with Lefty1 was -0.573; in assay [8], -0.0147; in [10] it was 0.235; in [15] it was 0.851; in assay [16], -0.0471; with Torsin-1A (Homo sapiens) [17], 0.364. Further, the composite z-score came out at 0.915 with Torsin-1A (Homo sapiens) [18] and 0.184 in [19]. In addition, the z-score in assay [7] was 0.0148; in [9], 0.12 (inactive); in [11], -1.49 (inactive); in [12], 1.03 (inactive); in assay [13], -0.676 (inactive); in assay [14] it was -0.202 (inactive).

As for `CCOC(=O)C[C@H]1[C@H](OC(=O)c2ccc(-c3ccccc3)cc2)[C@@H](NC(=O)c2ccc(-c3ccccc3)cc2)c2cc(OCCCO)ccc2N1C(=O)c1ccccc1`, the composite z-score in assay [1] was found to be 0.0004; in assay [2], 1.09; in assay [3], 1.03; in [4] it was 0.856; in assay [5], 0.627; in assay [6], 0.64. In addition, the composite z-score in the assay on Lefty1 turned out to be 0.627; in [8] it was 0.792; in assay [10], 0.131; in assay [15], 0.763; in assay [16] it was 0.108; with Torsin-1A (Homo sapiens) [17] it was 0.134. Also, the composite z-score in the assay with Torsin-1A (Homo sapiens) [18] came to 0.987; in assay [19] it was 0.921. Moreover, the z-score is 0.392 in assay [7]; -0.339 (inactive) in [9]; -0.212 (inactive) in assay [11]; -0.00979 (inactive) in assay [12]; -0.724 (inactive) in assay [13]; 0.659 (inactive) in assay [14].
